# In all, about 420,000 compounds went through this assay and about 64,000 (15%) were called active. Inconclusive results (about 27%) are left out. These entries were drawn from the full list. A number with no mark means an inactive call. The call rests on the fitted dose curve; in most records, active means well fitted inhibition curve with a large enough effect; inconclusive means small, poorly fitted or top-dose-only effect; inactive means flat fitted curve, though single readings scatter.
# Test: qHTS for Inhibitors of human tyrosyl-DNA phosphodiesterase 1 (TDP1): qHTS in cells in absence of CPT; further: nearly all actives have a fitted effect of over 55% in size
# Settings: DT40 Tdp1-/- hTDP1 cells, no CPT, ATP luminescence, 48 h; activity change, negative = growth inhibition: at 46.2 µM (top of the series)
# Outline: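 Chicken DT40 Tdp1-/- cells complemented with human TDP1, screened without camptothecin (DMSO vehicle only), 400 cells/well. Compounds pin-transferred, cells incubated at 37 °C for at least 48 hr. Growth read as ATP-dependent luminescence (CellTiter-Glo, 30 min at RT).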
# On the % scale 0 is the no-effect control and ±100 the full control effect; potency means the concentration at half of the fitted maximal effect.
Structure (SMILES),"activity change, negative = growth inhibition [%]",Potency
Cc1ccc(-c2csc(NNC(=O)c3ccccc3)n2)cc1,–,5.17 µM (active)
Cc1cc(C(=O)O)c(S(C)(=O)=O)s1,0.116,–
Cc1cc(Cl)ccc1C(=O)C1CCCN(C(=O)c2nonc2C)C1 (stereo unspecified),-26.4,–
COc1ccccc1NC(=O)[C@H](COCc1ccccc1)NC(=O)OC(C)(C)C,–,18.4 µM (active)
N#C/C(=C/c1cccc([N+](=O)[O-])c1)c1nnc2n1CCCCC2,–,13 µM (active)
Cc1nc2cc(NC(=O)NCc3ccccc3)ccc2o1,-13.9,–
CCCNC(=O)c1cc(C2CCCCN2C(=O)OC)on1 (stereo unspecified),-3.68,–
CNC(=O)CN1C(=O)c2ccccc2S1(=O)=O,-4.63,–
O=C(NCCCN1CCOCC1)c1ccc(N2CCCC2)c([N+](=O)[O-])c1,-9.74,–
CCOC(=O)c1[nH]cnc1C(=O)NC1CCCCC1,-10.9,–
O=C(NCCO)c1cccc(-c2cccc3nccn23)c1,-0.655,–
O=C(Nc1ncc2c(n1)-c1ccccc1OC2)c1ccc(Cl)cc1,-18.8,–
CN(C(=O)COC(=O)CNC(=O)C12CC3CC(CC(C3)C1)C2)c1ccccc1,-13.2,–
Cc1ccc(NC(=O)N2CCSc3ccccc32)cc1,-29.7,–
O=C(CC(=O)c1cccnc1)c1ccccc1,–,20.6 µM (active)
O=C(COC(=O)c1c(Cl)cccc1Cl)Nc1cccc(S(=O)(=O)NC2=NCCCCC2)c1,13.1,–
Cc1nn(-c2ccccc2)c2[nH]c(C(F)(F)F)cc(=O)c12,-13.2,–
CCCCN(C)CCC(=O)Nc1ccc(Cl)cc1,-18,–
CCc1ccc(NC(=O)CN2C(=O)COc3ccc(S(=O)(=O)N4CCCC4)cc32)cc1,-28.2,–
CC(=O)c1sc(NC(=O)c2ccc(C)cc2)nc1C,-8.46,–
CC/C(Cc1ccccc1)=N/NC(=O)CCn1nnc2ccccc21,0.293,–
CCCc1nnc(NC(=O)CN2C(=O)c3ccccc3S2(=O)=O)s1,–,inactive
CCOC(=O)c1ccc(N2C(=O)c3n[nH]c(C)c3C2c2ccc(O)c(OC)c2)cc1 (stereo unspecified),–,18.4 µM (active)
COc1cccc(/C=N/Nc2cc(C)nc(-c3ccccc3O)n2)c1O,–,8.2 µM (active)
Cc1cc(-c2ccc(C)c(S(=O)(=O)Nc3ccc(S(N)(=O)=O)cc3)c2)on1,1.72,–
COc1cccc(NC(=O)CN(C)S(=O)(=O)c2ccc(C)cc2)c1,-27.5,–

Structure (SMILES),"activity change, negative = growth inhibition [%]",Potency
Cc1c(C)c2c(OCC(=O)N[C@@H](C(=O)O)c3ccccc3)cc3c(c2oc1=O)CCC(C)(C)O3,-5.21,–
NC(=O)c1ccsc1NC(=O)COC(=O)Cc1n[nH]c(=O)c2ccccc12,-18,–
CCNC(=O)c1cccc(NC(=O)C2CC(=O)N(CCc3ccccc3)C2)c1 (stereo unspecified),7.49,–
Cc1ccccc1-c1ccc(Nc2ccc(C(=O)N3CCOCC3)cc2)nn1,-17.6,–
Cc1ccc(C(=O)NCC(=O)OCC(=O)Nc2cccc(S(=O)(=O)N3CCCC3)c2)cc1C,11.6,–
O=C(N/N=C/c1ccccc1O)/C(=C/c1ccccc1)CCO,–,5.17 µM (active)
Cc1ccc2nc(COc3cccc(NC(=O)c4cccc(Cl)c4)c3)cc(=O)n2c1,-22.2,–
c1ccc(-n2ncc(-c3nn[nH]n3)n2)cc1,-9.83,–
COc1ccccc1NC(=O)CCC(=O)N1CC(C)Oc2ccc(C)cc21 (stereo unspecified),–,16.4 µM (active)
CCOC(=O)c1cc(-c2ccccc2)n(-c2cccc(C(=O)Nc3cc(OC)cc(OC)c3)c2)c1C,-16.9,–
CC(C)C(=O)NC(=S)Nc1ccccc1F,-0.205,–
COc1ccc(CNC(=O)C2CC(c3ccc(C(F)(F)F)cc3)=NO2)cc1 (stereo unspecified),–,11.6 µM (active)
Cc1nn(-c2ccccc2)c2sc(C(=O)N(Cc3ccco3)C(C)C(=O)NC(C)(C)C)cc12 (stereo unspecified),–,14.6 µM (active)
NC(=O)CC[C@@H]1NC(=O)[C@H](CO)NC(=O)c2cc([N+](=O)[O-])cc(I)c2NCC[C@@H](C(N)=O)NC1=O,-1.82,–
CCNC(=S)N(CCN(CC)CC)Cc1cc2cc3c(cc2[nH]c1=O)OCO3,-4.4,–
COc1cc(C2C(C#N)=C(N)Oc3n[nH]c(-c4ccccn4)c32)cc(OC)c1OC (stereo unspecified),-15.1,–
CC(C)C(C(=O)NC1CCCCC1)N(CC1CCCO1)C(=O)CNS(=O)(=O)c1ccc(F)cc1 (stereo unspecified),-25.5,–
CC(C)CC1C(=O)N(Cc2cn(Cc3ccco3)nn2)CCS(=O)(=O)N1Cc1ccc(-c2ccc(Cl)c(Cl)c2)cc1 (stereo unspecified),–,20.6 µM (active)
CSc1nnc(SCc2nc3sc(C(=O)O)c(C)c3c(=O)[nH]2)s1,12.7,–
Cc1ccc(C(=O)N2CCC(n3nccc3NC(=O)Nc3cccc(F)c3)CC2)cn1,10.4,–
CCC(Sc1nncn1C)C(=O)Nc1nnc(-c2ccc(Cl)cc2)s1 (stereo unspecified),-15.8,–
COc1ccc(NC(=O)Nc2ccc3c(c2)C(=O)N([C@H](C)CO)C[C@H](C)[C@@H](CN(C)C(=O)Nc2ccc4c(c2)OCO4)O3)cc1,-10,–
c1ccc2cc3[nH]c(CN4CCCCC4)nc3cc2c1,-10.7,–
Cc1nc(NCCN)c(C#N)c2c1COC(C)(C)C2,-19.8,–
Cc1nn2c(=O)cc(COC(=O)c3ccc(NC(=O)C(C)(C)C)cc3)nc2s1,–,18.4 µM (active)
